Values joined by “and” are separate entries in the source; they are usually repeats but may differ in a detail not shown here. Equal values may be shown once. The source holds several records for some structures; these can differ, active in one and inactive in another. Active and inactive are the calls of the source. The calls were made as follows: active = hit-call score of the fitted dose curve at least 0.9, where 1 is the maximum; inactive = score below 0.9.
Assays:
[1] = read-out: Urokinase-type plasminogen activator receptor (uPAR), PLAUR (gene 5329); assay: BSK_4H_uPAR: BioMAP Diversity Plus: 4H Assay for Urokinase-type plasminogen activator receptor (uPAR) Biomarker Activity (AID 2283030); settings: primary human endothelial cells (HUVEC); actives raise or lower the signal
In short: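 Chemicals are dosed onto human vascular endothelial primary cells (umbilical vein). After 24 h, uPAR is read by ELISA. Gain or loss of signal is fitted relative to DMSO.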

[2] = read-out: Vascular endothelial growth factor receptor 2 (Homo sapiens) (UniProt P35968); assay: BSK_4H_VEGFRII: BioMAP Diversity Plus: 4H Assay for Vascular endothelial growth factor receptor 2 (VEGFR2) Biomarker Activity (AID 2283031); settings: primary human endothelial cells (HUVEC); actives raise or lower the signal;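 as to AC50: cell-surface VEGFR2 protein level quantified by ELISA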
In short: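 VEGFRII levels on human vascular endothelial primary cells were determined by ELISA at 24 hours post-dosing, with gain- or loss-of-signal fitted against DMSO controls.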

[3] = read-out: Human Leukocyte Antigen - DR isotype (HLADR), HLA-DRA (gene 3122); assay: BSK_BE3C_HLADR: BioMAP Diversity Plus: BE3C Assay for Human Leukocyte Antigen - DR isotype (HLADR) Biomarker Activity (AID 2283032); settings: primary human bronchial epithelial cells; actives raise or lower the signal
In short: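 Human primary bronchial epithelial cells (BE3C system) exposed to compound for 24 hours; cell-surface HLA-DR measured by ELISA, fitted bidirectionally relative to DMSO. Total protein by SRB in parallel cultures tracked cytotoxicity.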

[4] = read-out: Vascular cell adhesion molecule 1 (VCAM1), VCAM1 (gene 7412); assay: BSK_4H_VCAM1: BioMAP Diversity Plus: 4H Assay for Vascular cell adhesion molecule 1 (VCAM1) Biomarker Activity (AID 2283033); settings: primary human endothelial cells (HUVEC); actives raise or lower the signal
In short: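 Primary human umbilical vein endothelial cells, 4H stimulation system, treated for 24 h; cell-surface VCAM-1 quantified by ELISA. Bidirectional fitting against DMSO; cytotoxicity tracked by SRB total-protein staining in parallel cultures.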

[5] = read-out: Interferon-gamma inducible Protein 10 (IP10), CXCL10 (gene 3627); assay: BSK_BE3C_IP10: BioMAP Diversity Plus: BE3C Assay for Interferon-gamma inducible Protein 10 (IP10) Biomarker Activity (AID 2283034); settings: primary human bronchial epithelial cells; actives raise or lower the signal
In short: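 Primary human bronchial epithelial cells, with IP-10 measured by ELISA 24 hours after chemical dosing. Bidirectional fit against DMSO; cytotoxicity checked by SRB total protein staining in parallel cultures.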

[6] = read-out: Monokine induced gamma interferon (MIG), CXCL9 (gene 4283); assay: BSK_BE3C_MIG: BioMAP Diversity Plus: BE3C Assay for Monokine induced gamma interferon (MIG) Biomarker Activity (AID 2283035); settings: primary human bronchial epithelial cells; actives raise or lower the signal
In short: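 MIG level was determined by ELISA after 24 h chemical treatment of primary human bronchial epithelial cells. Values were fitted bidirectionally with DMSO as the negative control and activity baseline.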

[7] = read-out: Plasminogen activator inhibitor-1 (PAI1), SERPINE1 (gene 5054); assay: BSK_BE3C_PAI1: BioMAP Diversity Plus: BE3C Assay for Plasminogen activator inhibitor-1 (PAI1) Biomarker Activity (AID 2283037); settings: primary human bronchial epithelial cells; actives raise or lower the signal
In short: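 Primary human bronchial epithelial cells (BE3C system) exposed 24 h; PAI-1 quantified by ELISA. Parallel sulforhodamine B staining of total protein flags cytotoxicity. Bidirectional fit versus DMSO.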

[8] = read-out: Urokinase-type plasminogen activator receptor (uPAR), PLAUR (gene 5329); assay: BSK_BE3C_uPAR: BioMAP Diversity Plus: BE3C Assay for Urokinase-type plasminogen activator receptor (uPAR) Biomarker Activity (AID 2283039); settings: primary human bronchial epithelial cells; actives raise or lower the signal
In short: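 Primary human bronchial epithelial cells dosed for 24 h; uPAR quantified by ELISA with bidirectional fitting against DMSO. Overt cytotoxicity assessed in parallel cultures by SRB total-protein staining (0.1% SRB, 560 nm).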

[9] = read-out: Interleukin-6 (IL6), IL6 (gene 3569); assay: BSK_CASM3C_IL6: BioMAP Diversity Plus: CASM3C Assay for Interleukin-6 (IL6) Biomarker Activity for (AID 2283040); settings: primary human coronary artery smooth muscle cells; actives raise or lower the signal
[10] = read-out: Tissue plasminogen activator (tPA), PLAT (gene 5327); assay: BSK_BE3C_tPA: BioMAP Diversity Plus: BE3C Assay for Tissue plasminogen activator (tPA) Biomarker Activity (AID 2283041); settings: primary human bronchial epithelial cells; actives raise or lower the signal
In short: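 Primary human bronchial epithelial cells in the BE3C system, exposed to compound for 24 h. tPA was quantified by ELISA; DMSO served as baseline, with gain or loss of signal fitted. Cytotoxicity checked in parallel cultures by SRB total-protein staining.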

[11] = read-out: Interleukin-8 (IL8), CXCL8 (gene 3576); assay: BSK_CASM3C_IL8: BioMAP Diversity Plus: CASM3C Assay for Interleukin-8 (IL8) Biomarker Activity (AID 2283042); settings: primary human coronary artery smooth muscle cells; actives raise or lower the signal;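 also: IL-8 protein level quantified by ELISA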
[12] = read-out: Human Leukocyte Antigen - DR isotype (HLADR), HLA-DRA (gene 3122); assay: BSK_CASM3C_HLADR: BioMAP Diversity Plus: CASM3C Assay for Human Leukocyte Antigen - DR isotype (HLADR) Biomarker Activity (AID 2283043); settings: primary human coronary artery smooth muscle cells; actives raise or lower the signal;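 also: cell-surface HLA-DR protein level quantified by ELISA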
[13] = read-out: Macrophage colony-stimulating factor (MCSF), CSF1 (gene 1435); assay: BSK_CASM3C_MCSF: BioMAP Diversity Plus: CASM3C Assay for Macrophage colony-stimulating factor (MCSF) Biomarker Activity (AID 2283044); settings: primary human coronary artery smooth muscle cells; actives raise or lower the signal;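 also: M-CSF protein amount quantified by ELISA after 24 h exposure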
[14] = read-out: Low-density lipoprotein receptor (LDLR), LDLR (gene 3949); assay: BSK_CASM3C_LDLR: BioMAP Diversity Plus: CASM3C Assay for Low-density lipoprotein receptor (LDLR) Biomarker Activity (AID 2283045); settings: primary human coronary artery smooth muscle cells; actives raise or lower the signal;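 also: LDLR protein level on the cell surface quantified by ELISA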
[15] = read-out: Monocyte Chemoattractant Protein-1 (MCP1), CCL2 (gene 6347); assay: BSK_CASM3C_MCP1: BioMAP Diversity Plus: CASM3C Assay for Monocyte Chemoattractant Protein-1 (MCP1) Biomarker Activity (AID 2283046); settings: primary human coronary artery smooth muscle cells; actives raise or lower the signal;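 also: MCP-1 level quantified by ELISA 24 h after dosing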
[16] = BSK_CASM3C_Proliferation: Cell Proliferation Assessment in the BioMAP Diversity Plus: CASM3C Assay (AID 2283047); settings: primary human coronary artery smooth muscle cells;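 also: sulforhodamine B total protein stain as relative cell number at 560 nm; sub-confluent cells exposed 48 h before staining; fitted both ways against DMSO so gain or loss of cell number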
[17] = read-out: Monokine induced gamma interferon (MIG), CXCL9 (gene 4283); assay: BSK_CASM3C_MIG: BioMAP Diversity Plus: CASM3C Assay for Monokine induced gamma interferon (MIG) Biomarker Activity (AID 2283048); settings: primary human coronary artery smooth muscle cells; actives raise or lower the signal;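 also: MIG protein level measured by ELISA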
[18] = read-out: serum amyloid A (SAA), SAA1 (gene 6288); assay: BSK_CASM3C_SAA: BioMAP Diversity Plus: CASM3C Assay for serum amyloid A (SAA) Biomarker Activity (AID 2283049); settings: primary human coronary artery smooth muscle cells; actives raise or lower the signal;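 also: SAA protein level quantified by ELISA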
[19] = read-out: urokinase plasminogen activator (uPA), PLAU (gene 5328); assay: BSK_BE3C_uPA: BioMAP Diversity Plus: BE3C Assay for urokinase plasminogen activator (uPA) Biomarker Activity (AID 2283038); settings: primary human bronchial epithelial cells; actives raise or lower the signal;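 also: uPA protein level quantified by ELISA in cell cultures; uPA read one day after compound addition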
In short: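 Measured by ELISA: uPA from human primary bronchial epithelial cells 24 h after chemical treatment. Values derive from bidirectional curve fitting with DMSO serving as negative control. Total protein by SRB staining in parallel wells flagged overt cytotoxicity.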

Measured: AC50

OCCCC(F)(F)C(F)(F)C(F)(F)C(F)(F)C(F)(F)C(F)(F)C(F)(F)F
active: [1] 51.2 µM and 47.3 µM | [2] 44.6 µM and 45.4 µM | [3] 50.4 µM and 45.9 µM | [4] 46.4 µM and 48.6 µM | [5] 47.6 µM and 46.4 µM | [6] 49.6 µM and 55.7 µM | [7] 47.1 µM and 30 µM | [8] 52.4 µM and 47.2 µM | [9] 42.1 µM and 48.2 µM | [10] 35.7 µM and 30 µM | [11] 49 µM | [12] 23.3 µM and 49 µM | [13] 22.1 µM and 43.6 µM | [14] 43.7 µM and 45.9 µM | [15] 38.3 µM and 28.9 µM | [16] 18.4 µM and 20.3 µM | [17] 41.7 µM and 41.9 µM | [18] 37.6 µM and 22.7 µM
inactive: [11]

C=CC(F)(F)C(F)(F)C(F)(F)C(F)(F)C(F)(F)C(F)(F)C(F)(F)C(F)(F)C=C
inactive: all assays above

O=C(O)C(F)(F)C(F)(F)C(F)(F)C(F)(F)F
not listed: [19]
inactive: all other assays above

FC(F)(F)C(F)(F)C(F)(F)C(F)(F)C(F)(F)CCI
active: [16] 7.99 µM and 30 µM
not listed: [19]
inactive: all other assays above

O=C(O)C(F)(OC(F)(F)C(F)(OC(F)(F)C(F)(OC(F)(F)C(F)(F)C(F)(F)F)C(F)(F)F)C(F)(F)F)C(F)(F)F (stereo unspecified)
not listed: [19]
inactive: all other assays above

FC(F)(F)C(F)(F)C(F)(F)N(C(F)(F)C(F)(F)C(F)(F)F)C(F)(F)C(F)(F)C(F)(F)F
inactive: all assays above

— PubChem BioAssay (EPA / NIEHS)
